# According to PubChem BioAssay (NCATS):
# Results filed as inconclusive are left out. Activity calls are given as the source filed them. The call rests on the fitted dose curve; in most records, active means well fitted curve in the direction sought with a large enough effect; inconclusive means small, poorly fitted or top-dose-only effect, or another doubt; inactive means no such curve, though single readings can be large; an effect the other way counts as inactive or inconclusive.
# Target: Luciferin 4-monooxygenase (Photinus pyralis) (UniProt P08659)
# Test: Biochemical firefly luciferase enzyme assay for NPC (AID 624030);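 further: purified P. pyralis luciferase at 10 nM with luciferin and ATP substrate; 0% = DMSO and -100% = full luciferase inhibition by PTC124 control; nearly all actives have a fitted effect of over 70% in size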
# Settings: purified P. pyralis luciferase, luminescence, 5 min; series mostly up to 58.6 µM; activity change, negative = inhibition: at the top concentration
# How it was run: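 Counter-screen for direct inhibition of the luciferase enzyme by approved-drug library compounds, run at 10 nM enzyme in 50 mM Tris acetate (final). Luminescence was read within 5 min of enzyme-buffer addition and normalized to PTC124 versus DMSO (0%).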
# Chain of Luciferin 4-monooxygenase (Photinus pyralis) (P08659 whole entry, looked up): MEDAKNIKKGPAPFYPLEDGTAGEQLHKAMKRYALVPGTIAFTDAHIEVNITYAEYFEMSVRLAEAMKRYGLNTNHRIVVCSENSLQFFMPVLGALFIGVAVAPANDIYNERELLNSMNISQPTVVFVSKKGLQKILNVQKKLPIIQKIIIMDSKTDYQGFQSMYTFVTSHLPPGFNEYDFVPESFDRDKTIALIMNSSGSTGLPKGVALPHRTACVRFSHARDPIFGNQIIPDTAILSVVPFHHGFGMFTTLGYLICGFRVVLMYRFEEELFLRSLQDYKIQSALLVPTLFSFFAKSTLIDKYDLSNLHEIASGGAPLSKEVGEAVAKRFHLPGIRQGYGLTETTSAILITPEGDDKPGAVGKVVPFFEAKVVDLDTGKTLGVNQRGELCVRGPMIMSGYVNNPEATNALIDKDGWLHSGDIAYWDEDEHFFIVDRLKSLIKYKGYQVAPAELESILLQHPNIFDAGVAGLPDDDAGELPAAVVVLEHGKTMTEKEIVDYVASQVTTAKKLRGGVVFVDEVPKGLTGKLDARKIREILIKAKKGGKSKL
Structure (SMILES),"activity change, negative = inhibition",Potency
C[C@H]1CNCCc2ccc(Cl)cc21,0.0467% (inactive),
c1ccc2c(c1)Sc1ccccc1N2CC1CN2CCC1CC2 (stereo not given),9.01% (inactive),
Clc1ccc(CO/N=C(\Cn2ccnc2)c2ccc(Cl)cc2Cl)c(Cl)c1,0.968% (inactive),
Cc1ccc(O)cc1,-3.89% (inactive),
COP(=S)(OC)Oc1ccc(S(N)(=O)=O)cc1,-1.16% (inactive),
COc1ccc2[nH]cc(CCN(C(C)C)C(C)C)c2c1,0.217% [at 123 µM] (inactive),
CN1CCc2cc(Cl)c(O)cc2[C@H]2c3ccccc3CC[C@@H]21,17.7% (inactive),
CC(=O)OC1(c2ccccc2)CCN(CCc2ccccc2)CC1,-0.434% [at 123 µM] (inactive),
CCCOC(=O)Cc1ccc(OCC(=O)N(CC)CC)c(OC)c1,0.0119% (inactive),
CN(C)CCc1c[nH]c2cccc(O)c12,-13% [at 123 µM] (inactive),
COc1ccc2c(C(=O)c3ccc(Cl)cc3)c(C)n(CC(=O)O)c2c1,-9.23% (inactive),
OC(c1ccccc1)(c1ccccc1)C1CCNCC1,-0.0045% [at 24.9 µM] (inactive),
C[C@]12Cc3nonc3C[C@@H]1CC[C@@H]1[C@@H]2CC[C@@]2(C)[C@H]1CC[C@]2(C)O,-4.75% (inactive),
Cc1nnc2n1-c1sc(CCc3ccc(CC(C)C)cc3)cc1C(c1ccccc1Cl)=NC2C (stereo not given),-5.12% (inactive),
CCC1(c2ccccc2)CCC(=O)NC1=O (stereo not given),-4.42% (inactive),
Cc1c(Cl)c(=O)oc2cc(OP(=O)(OCCCl)OCCCl)ccc12,0.642% (inactive),
CN1C(=O)[C@@H](NC(=O)c2cc3ccccc3[nH]2)N=C(c2ccccc2)c2ccccc21,0.0286% (inactive),
Cc1nnc2n1-c1sc(CCC(=O)N3CCOCC3)cc1C(c1ccccc1Cl)=NC2,,inactive
CC(Cc1ccccc1)NCc1ccccc1Cl (stereo not given),-5.67% (inactive),
CC(CC(C#N)(c1ccccc1)c1ccccc1)N(C)C (stereo not given),3.85% [at 123 µM] (inactive),

# Test system: not listed separately
# Test: S16 Schwann cell viability assay (CellTiter-Glo assay) (AID 624031); further: nearly all actives have a fitted effect of over 70% in size; further: potency means the concentration at half of the fitted maximal effect;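 on activity change, negative = cytotoxicity: cellular ATP luminescence as a viability measure; plate controls were DMSO-treated cells for no effect and cell-free wells for full effect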
# Settings: S16 rat Schwann cells viability, 24 h; series mostly up to 57.5 µM; activity change, negative = cytotoxicity: at the top concentration
# How it was run: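 CellTiter-Glo ATP luminescence counter-screen in untransfected S16 rat Schwann cells, 24h compound exposure at 37 degree Celsius after overnight seeding (500-750 cells/well); response scaled between cell-free wells and DMSO (0% activity), curves classed by r2 and magnitude.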
Structure (SMILES),"activity change, negative = cytotoxicity",Potency
Clc1ccc(CO/N=C(\Cn2ccnc2)c2ccc(Cl)cc2Cl)c(Cl)c1,-19% (inactive),
O=C1NCN(c2ccccc2)C12CCN(CCCC(c1ccc(F)cc1)c1ccc(F)cc1)CC2,,22.8 µM (active)
OC(c1ccccc1)(c1ccccc1)C1CCNCC1,-1.79% [at 25.7 µM] (inactive),
CCC1(c2ccccc2)CCC(=O)NC1=O (stereo not given),20.5% (inactive),
Cc1c(Cl)c(=O)oc2cc(OP(=O)(OCCCl)OCCCl)ccc12,-2.35% (inactive),
CN1C(=O)[C@@H](NC(=O)c2cc3ccccc3[nH]2)N=C(c2ccccc2)c2ccccc21,-11.4% (inactive),
CC(Cc1ccccc1)NCc1ccccc1Cl (stereo not given),-0.825% (inactive),

# Test system: not listed separately
# Test: S16 Schwann cell PMP22 intronic element firefly luciferase assay (AID 624032); further: nearly all actives have a fitted effect of over 30% in size; further: potency means the concentration at half of the fitted maximal effect;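 on activity change, negative = inhibition: plate controls were DMSO for no effect and PTC124 positive control mean for full effect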
# Settings: S16 rat Schwann cells, PMP22 element FLuc, 24 h; series mostly up to 57.5 µM; activity change, negative = inhibition: at the top concentration
# How it was run: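 Rat S16 Schwann cells stably carrying a PMP22 intronic element-driven Fluc reporter were seeded overnight, then exposed to compounds for 24 h at 37 °C. Luminescence was normalized to PTC124 (positive control) and DMSO (0% activity).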
Structure (SMILES),Potency,"activity change, negative = inhibition"
CCCCCCCCCCCCCCCC[n+]1ccccc1,10.2 µM (active),
Clc1ccc(CO/N=C(\Cn2ccnc2)c2ccc(Cl)cc2Cl)c(Cl)c1,32.2 µM (active),
O=C(O)c1ccc(OCCCOc2ccc(C(=O)O)cc2)cc1,,38.2% (inactive)
COC(=O)C1=C(C)NC(C)=C(C(=O)OC)C1c1ccccc1[N+](=O)[O-],18.1 µM (active),
CN(C)C(=S)SC(=S)N(C)C,2.87 µM (active),
CC1CCc2cc(F)cc3c(=O)c(C(=O)O)cn1c23 (stereo not given),,37.7% (inactive)
NC(N)=NN=C(/C=C/c1ccc([N+](=O)[O-])o1)/C=C/c1ccc([N+](=O)[O-])o1,7.21 µM (active),
CN1CCc2cc(Cl)c(O)cc2[C@H]2c3ccccc3CC[C@@H]21,,-1.59% (inactive)
CN1CCN(c2cc3c(nn2)Oc2ccccc2N3C)CC1,,108% (inactive)
O=C(Oc1cccc2cccnc12)c1ccccc1,9.07 µM (active),
O=c1cc(CO)occ1O,16.1 µM (active),
COc1cc(C(=S)N2CCOCC2)ccc1O,5.1 µM (active),
NC(=O)NNc1ccccc1,inactive,
Cc1cccc(C)c1NC(=O)CN1CCCC1,8.09 µM (active),
CC(C)(C)C(=O)C(Oc1ccc(Cl)cc1)n1ccnc1 (stereo not given),2.03 µM (active),
Clc1ccc2c(c1)CCc1cccnc1C2=C1CCNCC1,28.7 µM (active),
OC(c1ccccc1)(c1ccccc1)C1CCNCC1,,13.5% [at 25.7 µM] (inactive)
CCCCCCCCCCCCOCCOCCOCCOCCOCCOCCOCCOCCOCCO,18.1 µM (active),
C[C@]12Cc3nonc3C[C@@H]1CC[C@@H]1[C@@H]2CC[C@@]2(C)[C@H]1CC[C@]2(C)O,14.4 µM (active),
CN1C[C@H](C(=O)N[C@]2(C)O[C@@]3(O)[C@@H]4CCCN4C(=O)[C@H](Cc4ccccc4)N3C2=O)C[C@@H]2c3cccc4[nH]cc(c34)C[C@H]21,25.6 µM (active),
CCC1(c2ccccc2)CCC(=O)NC1=O (stereo not given),,15.9% (inactive)
Cc1c(Cl)c(=O)oc2cc(OP(=O)(OCCCl)OCCCl)ccc12,12.8 µM (active),
CC(Cc1ccccc1)NCc1ccccc1Cl (stereo not given),,16.4% (inactive)
